# Compound activity (PubChem BioAssay)
# Marburg entry inh: qHTS for inhibitors of binding or entry into cells for Marburg Virus; Marburg virus pseudotyped entry inhibition, cell reporter; Potency, µM (highest dose often 37.8 µM), inactives show at the highest dose activity change, negative = inhibition, usual class: inhibitors; 300,000 tested, 1.8% active; calls by dose curve; tested in HEK293 cells; further: potency means the concentration at half of the fitted maximal effect
# Lassa entry inh: qHTS for Inhibitors of binding or entry into cells for Lassa Virus. Lassa virus pseudotype entry inhibition, cell reporter. Potency, µM (highest dose often 37.9 µM), without a hit: at the highest dose activity change, negative = inhibition, most hits filed as inhibitors. 300,000 tested, 1.2% active. AID 540256, 2011; calls by dose curve; tested in HEK293 cells; further: potency means the concentration at half of the fitted maximal effect; nearly all actives have a fitted effect of over 50% in size
# HCMV antiviral: qHTS Assay for inhibitors of the human cytomegalovirus (HCMV); 410,000 tested, 4.5% active; activity change, negative = inhibition, % at 57.5 µM; HFF cells, HCMV-luciferase reporter, 72 h; stronger effect = lower value; AID 1259415, 2018; in the data active means activity change below about -60%; inconclusive means no clear call, values can overlap the other calls; inactive means above about -39%
#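 Two-dose cell screen: HFF monolayers treated with compounds and infected with luciferase-expressing HCMV at 1 PFU/cell, 72 h at 37C, then lysed for luciferase measurement.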
# FMDV inh: High Throughput Screening for Foot and Mouth Disease Virus Antivirals; Potency, µM (titrated, usually from 57.9 µM), inactives show at the highest dose activity change, negative = inhibition, actives largely listed as inhibitors; FMDV antiviral cell-based qHTS; 410,000 tested, 1.2% active; AID 1159524, 2015; calls by dose curve; tested in HEK293T cells; further: read-out not given here; potency means the concentration at half of the fitted maximal effect; nearly all actives have a fitted effect of over 45% in size
# Starred values were filed as active, the others as inactive; ? = inconclusive; nt = no result given; [ ] = remark or other dose. Compounds with a hit are over-represented: about 6.2% of the library has one in this group of screens. On the % scale 0 is the no-effect control and ±100 the full control effect.
SMILES,Marburg entry inh,Lassa entry inh,HCMV antiviral,FMDV inh
CNC1C(O)C2OC3OC(C)CC(=O)[C@@]3(O)O[C@H]2[C@H](NC)C1O (stereo not given in full),nt,nt,nt,-12%
O=[N+]([O-])c1ccc(Cl)c(/C=N/n2c(-c3ccncc3)n[nH]c2=S)c1,18%[46.1 µM],2%,-67*,-6%
COc1ccc(-c2csc3nc(-c4ccc(F)cc4)oc(=O)c23)cc1,nt,-6%[46.1 µM],8,-3%
CCCC[C@]12Cc3cc(OC)c(OC)cc3[C@H](O1)c1c(cc(-c3ccccc3)oc1=O)O2,-25%[14.2 µM],nt,nt,nt
Cc1ccc(S(=O)(=O)CC(=O)Nc2nc3c(C)cccc3s2)cc1,nt,-13%[46.1 µM],0,2%
CCCCOC(=O)c1cccc(NC(=O)/C=C/c2ccccc2Cl)c1,nt,-28%[46.1 µM],-95*,?
CC(CN1c2ccccc2Sc2ccccc21)N(C)C (stereo not given),1.1µM*,?,6,-7%
Cc1cc(C)nc(S[C@H]2C[C@@H](C(=O)N3CCN(c4ccccc4F)CC3)N(Cc3ccccc3F)C2)n1,nt,nt,nt,12%
COc1ccc(CSc2nc3ccncc3n2CC(=O)Nc2cc(C)cc(C)c2)cc1,?,2%[46.1 µM],41,38%
CC1CN=C(c2ccc(Cl)cc2)c2c3ccccc3[n+]([O-])n21 (stereo not given),nt,nt,31,nt
OCC1OC(n2cnc3c(NCc4ccco4)ncnc32)C(O)C1O (stereo not given),?,4.5µM*,-81*,-16%
CC[C@]12c3[nH]c4ccc(Cl)cc4c3CCN1C(=O)[C@@H](CC(=O)NCC13CC4CC(CC(C4)C1)C3)C[C@@H]2C(=O)N1CCN(C(=O)c2ccco2)CC1,nt,nt,-106*,?
CC(C)NC(=O)C1(C)CCN1C(=O)C1(c2ccccc2)CC1 (stereo not given),nt,nt,5,-12%
CCn1c(C)c(C)c2cc(C(=O)N3CCc4ccccc4C3)ccc21,nt,nt,-85*,-13%
CCN(CC)S(=O)(=O)c1cc(NC(=O)C(=O)c2c(-c3ccccc3)cc3ccccn23)ccc1C,?,?,-97*,-25%
COc1ccc(N2CCN(C(=O)CSc3nc4[nH]ncc4c(=O)n3-c3ccc(Br)cc3)CC2)cc1,nt,nt,-63*,-17%
Cc1ccc(CNC(=O)Cc2csc3ccccc23)cc1,?,5%[46.1 µM],60,53%
O=C(Nc1ccccc1Oc1ccccc1)c1cc([N+](=O)[O-])ccc1Cl,?,-25%,-77*,?
COc1cccc2sc(N(Cc3cccnc3)C(=O)c3ccco3)nc12,nt,-14%[46.1 µM],-20,-20%
O=C(Nc1ccccc1)[C@@H]1CCCN1S(=O)(=O)c1ccc(Cl)cc1,-15%,16%,-29,-5%
Cc1ccc(OCC(=O)Nc2ccc(S(=O)(=O)N3CCCCC3)cc2)c([N+](=O)[O-])n1,-12%[46.1 µM],-4%[46.1 µM],-5,-24%
O=c1c2ccccc2nc(/C=C/c2ccccc2)n1-c1ccccc1O,?,?,-95*,-14%
CN(C)c1ccc(CNC(=O)Cn2c(=O)oc3cc(S(=O)(=O)N4CCCCCC4)ccc32)cc1,nt,?,0,?
CC(=O)[C@@]1(O)[C@H](O)CC2C3CCC4CC(O)CC[C@]4(C)C3CC[C@@]21C (stereo not given in full),nt,nt,nt,-5%
Oc1cccc(Nc2nccc3[nH]c(-c4cccc(OC(F)(F)F)c4)nc23)c1,nt,nt,-14,nt
SMILES,Marburg entry inh,Lassa entry inh,HCMV antiviral,FMDV inh
COc1ccccc1C1Nc2ccccc2-n2c(-c3ccccc3)c3c(=O)n(C)c(=O)n(C)c3c21 (stereo not given),?,?,-96*,?
CCN(CC)CC(O)CN1c2ccccc2Sc2ccccc21 (stereo not given),3.2µM*,?,nt,-10%
O=[N+]([O-])c1ccc(-c2cn3ccccc3n2)cc1,nt,nt,-65*,10%
COc1ccc(C2C(C(=O)Nc3cc(OC)c(OC)c(OC)c3)c3ccccc3C(=O)N2C)cc1 (stereo not given),?,?,-66*,-28%
Cc1ccc(C)c(C(=O)CSc2nnnn2C(C)C)c1,-1%,3%,86,32%
Cc1csc(CNc2ncnc3ccc(-c4ccc5c(c4)OCO5)cc23)c1,nt,nt,-69*,?
Cc1cccc(NC(=O)c2ccccc2C(=O)O)c1,3%,12%,0,31%
CCc1ccccc1NC(=O)Nc1ccc2snnc2c1,9%[46.1 µM],?,-70*,-1%
CN(Cc1ccccc1)C(=O)c1[nH]cnc1C(=O)NCc1ccccc1,nt,nt,-61*,-4%
O=C(Nc1cccc(-n2cccn2)c1)C1CCCN(Cc2cc3ccccc3[nH]2)C1 (stereo not given),?,?,-11,-16%
COCCN1C(=O)C2=C(C1=O)C1N(C)c3ccccc3[C@@]13C[C@@H](CO)N(S(=O)(=O)c1ccc(OC)cc1)C3=N2 (stereo not given in full),-3%[14.2 µM],nt,nt,nt
COc1ccc(-c2nc3ncccn3c2Nc2ccc3c(c2)OCCO3)cc1,0%,nt,91,33%
Cc1nn(-c2ccccc2)c(C)c1/C=N/n1c(-c2ccc(Cl)cc2)n[nH]c1=S,-21%,?,?,?
CN(C)S(=O)(=O)c1cccc(-c2nn(-c3ccccc3)cc2/C=C2\SC(=S)NC2=O)c1,22µM*,?,-82*,?
CCc1ccc(NC(=O)CCS(=O)(=O)c2ccc(Br)cc2)cc1,nt,nt,-62*,-3%
Cn1cc(S(=O)(=O)N2CCc3ccccc32)cc1C(=O)Nc1ccc(Cl)cc1,nt,nt,-12,28µM*
CC1(C)CC(=O)C=C(NC2=CC3OC(c4ccccc4)OCC3OC2=O)C1 (stereo not given),14µM*,?,-8,8.9µM*
COc1ccc(-n2nc3c(N4CCC(C(=O)NCCc5ccco5)CC4)nnc(C)c3c2C)cc1,nt,nt,-31,-8%
Cc1ccc(Cl)cc1N(C)C(=O)c1cnc(N2CCOCC2)c2ccccc12,nt,-18%[46.1 µM],-5,-14%
COc1ccccc1CNc1ncnc2c1c(-c1ccccc1)cn2-c1cccc(C)c1,nt,-14%[46.1 µM],-60*,?
